This note sets out measurements from PubChem BioAssay (NCATS).

Experiment [1] can be described thus: qHTS Assay for Lipid Storage Modulators (AID 1519). As to activity change, negative = inhibition: % is scaled to controls: 0 for no effect and ±100 for the full control effect. As to conditions: Drosophila S3 cells, BODIPY lipid droplet/cell ratio, laser cytometry, cells loaded with oleic acid. A digest of the protocol:
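Cells seeded at 5,000 per well were treated with compounds over a concentration series and loaded with oleic acid (400 uM, as added). Lipid droplet fluorescence (488 nm excitation, 500-530 nm channel) was read by laser-scanning cytometry and normalized to 20 uM Triacsin C.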

A short description of experiment [2]: Validation of Assay for Modulators of Lamin A Splicing (AID 1459; active = well fitted curve in the direction sought with a large enough effect in the signal ratio; the % refers to the signal ratio;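 also: cells exposed to compound for two days before reading; 0% is about no effect; ratio rise marks activators and ratio drop marks inhibitors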). As to conditions: Lamin A splicing dual RFP/GFP fluorescence reporter; series mostly up to 9.22 µM. A digest of the protocol: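 HeLa S3 lamin A-EGFP/DsRed2 stable clone, 600 cells/well, Opti-MEM 2% FBS; compounds by pin tool; 48 hrs, 37 °C/5% CO2; Acumen 488 nm scan, objects 10-100 um; GFP/RFP intensity ratio.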

For experiment [3], the target named is DNA repair nuclease/redox regulator APEX1 (Homo sapiens) (UniProt P27695). The experiment is described as follows: qHTS Validation Assay for Inhibitors of the Human Apurinic/apyrimidinic Endonuclease 1 (APE1) (AID 1705; active = well fitted inhibition curve with a large enough effect;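 also: TAMRA fluorescence gain over two minutes as APE1 cuts a quenched THF abasic duplex; % is scaled to controls: 0 for no effect and ±100 for the full control effect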). As to conditions: purified APE1 endonuclease activity, fluorescence, titration; series mostly up to 57.1 µM. The essentials: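 qHTS, 1536-well. APE1 + cpd 15 min RT → 50 nM TAMRA/BHQ-2 THF-abasic dsDNA substrate → kinetic fluorescence, 3 reads/60 s; delta(read3−read1) = reaction progress. No-enzyme buffer = negative control.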
DNA repair nuclease/redox regulator APEX1 (Homo sapiens), sequence (P27695 whole entry, looked up): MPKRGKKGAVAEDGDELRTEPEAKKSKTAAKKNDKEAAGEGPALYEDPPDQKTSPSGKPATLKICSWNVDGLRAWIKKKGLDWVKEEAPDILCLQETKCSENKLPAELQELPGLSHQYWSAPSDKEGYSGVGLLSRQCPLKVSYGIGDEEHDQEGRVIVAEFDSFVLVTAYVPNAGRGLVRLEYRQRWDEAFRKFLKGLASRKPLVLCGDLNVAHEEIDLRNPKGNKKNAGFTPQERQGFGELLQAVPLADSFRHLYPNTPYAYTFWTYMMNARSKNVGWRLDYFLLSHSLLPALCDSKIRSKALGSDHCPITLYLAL

[4] abbreviates: measured here: cell count channel max response.
Setting [5] is: measured here: lipid channel max response.

Each structure is given as a SMILES string. Results filed as inconclusive are left out. Calls of active or inactive are those of the source. Unless noted, calls follow the shape of the full dose curve.

Consider `CCN(CC)Cc1cc(Nc2ccnc3cc(Cl)ccc23)ccc1O`, for which the activity change, negative = inhibition in experiment [1] (at 25.7 µM (top of the series)) was -2.24% (inactive). Further, the max response in experiment [1] (setting [4]) was -18.5%; in experiment [1] (setting [5]), -20.7%.
As for `CC1=C(/C=C/C(C)=C/C=C/C(C)=C/C=C/C=C(C)/C=C/C=C(C)/C=C/C2=C(C)C(=O)CCC2(C)C)C(C)(C)CCC1=O`, the activity change, negative = inhibition in experiment [1] (at 57.5 µM (top of the series)) was 5.18% (inactive). For the same compound, the figures for the max response in experiment [1] (setting [4]) and in experiment [1] (setting [5]) were 20.9% and 28.3%, respectively.
`O=C(O)CN(CCN(CC(=O)O)CC(=O)O)CC(=O)O`: the activity change, negative = inhibition in experiment [1] (at 57.5 µM (top of the series)) was 6.6% (inactive). The max response in experiment [1] (setting [4]) is -1.95%; in experiment [1] (setting [5]), 6.6%.
In the same order, the values of `C=CCSSSCC=C` are 6.54% (inactive), -4.64% and 3.63%.
On to `CCCC(=O)Nc1ncnc2c1ncn2[C@@H]1O[C@@H]2COP(=O)(O)O[C@H]2[C@H]1OC(=O)CCC`, for which the activity change, negative = inhibition in experiment [1] (at 57.5 µM (top of the series)) is 1.77% (inactive). Besides, the max response in experiment [1] (setting [4]) was -7.18%; in experiment [1] (setting [5]), -6.01%.
On to `NC(=O)c1ncn(C2OC(CO)C(O)C2O)n1` (configuration not stated), for which the activity change, negative = inhibition in experiment [1] (at 57.5 µM (top of the series)) is 2.97% (inactive). Moreover, the max response in experiment [1] (setting [4]) is 6.51%; in experiment [1] (setting [5]), 12.6%.
In the case of `CN1Cc2c(N)cccc2C(c2ccccc2)C1` (configuration not stated), the compound was called inactive in experiment [2] and in experiment [3]. Moreover, the activity change, negative = inhibition in experiment [1] (at 57.5 µM (top of the series)) was 0.643% (inactive). The max response amounted to 11.3% in experiment [1] (setting [4]) and 9.26% in experiment [1] (setting [5]).
As to `CCC(=O)NCCC1CCc2ccc3c(c21)CCO3` (configuration not stated), in experiment [1] (at 57.5 µM (top of the series)), the activity change, negative = inhibition was 11.3% (inactive). Also, the max response in experiment [1] (setting [4]) was 9.34%; in experiment [1] (setting [5]), 23.8%.
Regarding `Cc1c(C)c2c(c(C)c1O)CC[C@@](C)(CCC[C@@H](C)CCC[C@@H](C)CCCC(C)C)O2`, the activity change, negative = inhibition in experiment [1] (at 25.7 µM (top of the series)) was -2.72% (inactive). Further, the max response in experiment [1] (setting [4]) is 2.07%; in experiment [1] (setting [5]), -0.999%.
`OCc1ccccc1O[C@@H]1O[C@H](CO)[C@@H](O)[C@H](O)[C@H]1O`: in experiment [1] (at 57.5 µM (top of the series)), the activity change, negative = inhibition is -1.43% (inactive). Also, the max response is -14.9% in experiment [1] (setting [4]) and -16.3% in experiment [1] (setting [5]).
The corresponding values for `Cc1c(C)c2c(c(C)c1O)CC[C@@](C)(CCC[C@H](C)CCC[C@H](C)CCCC(C)C)O2` are 0.911% (inactive), -14.2% and -14.3%.
Regarding `Cc1cc(C(=O)NNCc2ccccc2)no1`, the activity change, negative = inhibition in experiment [1] (at 25.7 µM (top of the series)) was -1.95% (inactive). Also, the max response in experiment [1] (setting [4]) was -16.5%; in experiment [1] (setting [5]) it was -16.7%.
The corresponding values for `CC1(C)S[C@@H]2[C@H](NC(=O)Cc3ccccc3)C(=O)N2[C@H]1C(=O)O` are -1.47% (inactive), 2.65% and 2.53%.
The corresponding values for `CC1(C)S[C@@H]2[C@H](NC(=O)[C@@H](NC(=O)N3CCNC3=O)c3ccccc3)C(=O)N2[C@H]1C(=O)O` are -1.89% (inactive), -12.9% and -11.6%.
On to `C[C@@H]1CCC2[C@@H](C)[C@@H](O)O[C@@H]3O[C@@]4(C)CC[C@@H]1[C@@]23OO4` (some centres not stated), for which the activity change, negative = inhibition in experiment [1] (at 57.5 µM (top of the series)) is -0.729% (inactive). The max response in experiment [1] (setting [4]) was determined as 14.2%; in experiment [1] (setting [5]) it was 15.2%.
